# The sample as a whole holds a higher share of the strongest signals than the screen did.
# Experiments:
# Assay in all cases: glycan array binding signal (z-score within array); higher = stronger binding
# Conditions in all cases: glycan notation: IUPAC condensed, linker removed
# [1] = target: Fuc(a1-2)Gal(b1-3)GlcNAc(b1-2)Man(a1-3)[Fuc(a1-2)Gal(b1-3)GlcNAc(b1-2)Man(a1-6)]Man(b1-4)GlcNAc(b1-4)GlcNAc
# Summary of the method: (§1)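 Glycan array binding is given as a within-array Z-score, which can be read as non-binding when negative. The arrays, 3228 of them, came from the Consortium for Functional Glycomics database and were retained only where the protein sequence was available. Z-scores were averaged across arrays of the same protein sequence at different concentrations or buffers and across linkers.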
# [2] = target: Fuc(a1-2)Gal(b1-4)Fuc(a1-3)]GlcNAc(b1-2)Man(a1-3)[Fuc(a1-2)Gal(b1-4)[Fuc(a1-3)]GlcNAc(b1-2)Man(a1-6)]Man(b1-4)GlcNAc(b1-4)GlcNAc
# Summary of the method: as §1
# Fuc(a1-2)Gal(b1-4)GlcNAc = target: Fuc(a1-2)Gal(b1-4)GlcNAc
# Summary of the method: as §1
# [3] = target: Fuc(a1-2)Gal(b1-4)GlcNAc(b1-2)Man(a1-3)[Fuc(a1-2)Gal(b1-4)GlcNAc(b1-2)Man(a1-6)]Man(b1-4)GlcNAc(b1-4)[Fuc(a1-6)]GlcNAc
# Summary of the method: as §1
# [4] = target: Fuc(a1-2)Gal(b1-4)GlcNAc(b1-3)Gal(b1-4)GlcNAc(b1-2)Man(a1-3)[Fuc(a1-2)Gal(b1-4)GlcNAc(b1-3)Gal(b1-4)GlcNAc(b1-2)Man(a1-6)]Man(b1-4)GlcNAc(b1-4)GlcNAc
# Summary of the method: as §1
# [5] = target: Fuc(a1-2)[Gal(a1-3)]Gal(b1-3)GlcNAc(b1-2)Man(a1-3)[Fuc(a1-2)[Gal(a1-3)]Gal(b1-3)GlcNAc(b1-2)Man(a1-6)]Man(b1-4)GlcNAc(b1-4)GlcNAc
# Summary of the method: as §1
# [6] = target: Fuc(a1-2)[Gal(a1-3)]Gal(b1-3)GlcNAc(b1-6)GalNAc
# Summary of the method: as §1
# [7] = target: Fuc(a1-2)[Gal(a1-3)]Gal(b1-4)Glc
# Summary of the method: as §1
# [8] = target: Fuc(a1-2)[GalNAc(a1-3)]Gal(b1-4)GlcNAc(b1-2)Man(a1-3)[Fuc(a1-2)[GalNAc(a1-3)]Gal(b1-4)GlcNAc(b1-2)Man(a1-6)]Man(b1-4)GlcNAc(b1-4)[Fuc(a1-6)]GlcNAc
# Summary of the method: as §1
# [9] = target: Fuc(a1-2)[GalNAc(a1-3)]Gal(b1-4)GlcNAc(b1-3)GalNAc
# Summary of the method: as §1
# [10] = target: Fuc(a1-2)[GalNAc(b1-3)]Gal
# Summary of the method: as §1
# [11] = target: Fuc(a1-3)[Gal(b1-4)]GlcNAc(b1-2)Man(a1-3)[Fuc(a1-3)[Gal(b1-4)]GlcNAc(b1-2)Man(a1-6)]Man(b1-4)GlcNAc(b1-4)[Fuc(a1-6)]GlcNAc
# Summary of the method: as §1
# [12] = target: Fuc(a1-3)[Gal3S(b1-4)]Glc
# Summary of the method: as §1
# [13] = target: Gal(a1-3)Gal(b1-3)GlcNAc(b1-2)Man(a1-3)[Gal(a1-3)Gal(b1-3)GlcNAc(b1-2)Man(a1-6)]Man(b1-4)GlcNAc(b1-4)GlcNAc
# Summary of the method: as §1
# [14] = target: Gal(a1-4)Gal(b1-3)GlcNAc(b1-2)Man(a1-3)[Gal(a1-4)Gal(b1-3)GlcNAc(b1-2)Man(a1-6)]Man(b1-4)GlcNAc(b1-4)GlcNAc
# Summary of the method: as §1
# [15] = target: Gal(b1-3)GalNAc(a1-3)[Fuc(a1-2)]Gal(b1-4)GlcNAc
# Summary of the method: as §1
# [16] = target: Gal(b1-3)GlcNAc(b1-3)Gal(b1-4)GlcNAc(b1-2)Man(a1-3)[Gal(b1-3)GlcNAc(b1-3)Gal(b1-4)GlcNAc(b1-2)Man(a1-6)]Man(b1-4)GlcNAc(b1-4)GlcNAc
# Summary of the method: as §1
# [17] = target: Gal(b1-3)GlcNAc(b1-3)Gal(b1-4)GlcNAc(b1-6)[Gal(b1-3)GlcNAc(b1-3)]Gal(b1-4)Glc
# Summary of the method: as §1
# [18] = target: Gal(b1-3)GlcNAc(b1-6)GalNAc
# Summary of the method: as §1
# [19] = target: Gal(b1-3)[Fuc(a1-4)]GlcNAc
# Summary of the method: as §1
# Gal(b1-4)Glc6S = target: Gal(b1-4)Glc6S
# Summary of the method: as §1
# [20] = target: Gal(b1-4)GlcNAc(b1-2)Man(a1-3)Man(b1-4)GlcNAc(b1-4)GlcNAc
# Summary of the method: as §1
# [21] = target: Gal(b1-4)GlcNAc(b1-3)Gal(b1-4)GlcNAc(b1-2)Man(a1-3)[Gal(b1-4)GlcNAc(b1-3)Gal(b1-4)GlcNAc(b1-2)Man(a1-6)]Man(b1-4)GlcNAc(b1-4)GlcNAc
# Summary of the method: as §1
# [22] = target: Gal(b1-4)GlcNAc(b1-3)Gal(b1-4)GlcNAc(b1-2)Man(a1-3)[Gal(b1-4)GlcNAc(b1-3)Gal(b1-4)GlcNAc(b1-2)Man(a1-6)]Man(b1-4)GlcNAc(b1-4)[Fuc(a1-6)]GlcNAc
# Summary of the method: as §1
# [23] = target: Gal(b1-4)GlcNAc(b1-3)Gal(b1-4)GlcNAc(b1-2)[Gal(b1-4)GlcNAc(b1-3)Gal(b1-4)GlcNAc(b1-6)]Man(a1-6)[Gal(b1-4)GlcNAc(b1-3)Gal(b1-4)GlcNAc(b1-2)Man(a1-3)]Man(b1-4)GlcNAc(b1-4)[Fuc(a1-6)]GlcNAc
# Summary of the method: as §1
# [24] = target: Gal(b1-4)GlcNAc(b1-3)Gal(b1-4)GlcNAc(b1-3)Gal(b1-4)GlcNAc(b1-2)Man(a1-3)[Gal(b1-4)GlcNAc(b1-3)Gal(b1-4)GlcNAc(b1-3)Gal(b1-4)GlcNAc(b1-2)Man(a1-6)]Man(b1-4)GlcNAc(b1-4)GlcNAc
# Summary of the method: as §1
# [25] = target: Gal(b1-4)GlcNAc(b1-3)Gal(b1-4)GlcNAc(b1-3)Gal(b1-4)GlcNAc(b1-2)[Gal(b1-4)GlcNAc(b1-3)Gal(b1-4)GlcNAc(b1-3)Gal(b1-4)GlcNAc(b1-6)]Man(a1-6)[Gal(b1-4)GlcNAc(b1-3)Gal(b1-4)GlcNAc(b1-3)Gal(b1-4)GlcNAc(b1-2)Man(a1-3)]Man(b1-4)GlcNAc(b1-4)[Fuc(a1-6)]GlcNAc
# Summary of the method: as §1
# [26] = target: Gal(b1-4)GlcNAc(b1-3)Gal(b1-4)GlcNAc(b1-3)[Gal(b1-4)GlcNAc(b1-3)Gal(b1-4)GlcNAc(b1-6)]GalNAc
# Summary of the method: as §1
# [27] = target: Gal(b1-4)GlcNAc(b1-3)Gal(b1-4)GlcNAc(b1-6)[Gal(b1-3)]GalNAc
# Summary of the method: as §1
# Gal6S(b1-4)GlcNAc6S = target: Gal6S(b1-4)GlcNAc6S
# Summary of the method: as §1
binder,measurement,setting,value
"InvD YPIII (Yersinia pseudotuberculosis), B1JSC0 (protein) MIKYFSFFKKPEPIVGILPNRQSHHILPTHIRRVAWGTLLLQLFIPLSVSFSPAIAAMKASKADTMVSYSSTEPYVLGSGETVAMVAKKYGITVDELKKINIYRTFSRPFTALTTGDEIDIPRKASPFSVDNNKDNRLSVENTLAGHAVAGATALSNGDVAKSGERMVRSAASNEFNNSAQQWLSQFGTARVQLNINDDFHLDGSAADVLIPLYDNEKSILFTQLGARNKDSRNTVNMGAGVRTFQGNWMYGANTFFDNDLTGKNRRIGVGAEAWTDYLKLSANNYFGITDWHQSRDFIDYNERPANGYDLRAEAYLPSYPQLGGKAMYEKYRGDDVALFGKDNRQKNPHAITAGVNYTPIPLVTIGAEHRAGKGGQNDSNINFQLNYRLGETWQSHIDPSAVAASRTLAGSRYDLVERNNHIVLDYQKQNLVRLSLPDSLAGDPFSQLSVTAQVTATHGLERIDWQSAELMAAGGVLKQTSKNGLEITLPEYQMNRTGGNSYILNAIAYDTQGNASSQASMLITVNAQKINIANSTLVAVPINIEANNSDTSVVTLTLKDDNNIPVTGQDVTFLSPLGTLSAMTDSGNGVYTATLTAGTVSGTTAVSSNINGSALDMTPATVTLNGNSGELSITHSMLVAAPVNIEANGSDTSVVTLTLRDSNNNPVTGQTVTFAGTLGTLGAVTEGSSGVYTATLTAGIMVGTSSITASVNSTALGVTPATVTLNGDSGNLSTTNSTLVAAPVNIEANSSDTSVVTLTLRDNNNNPVTGQTVVFTSTLGTLGNVTEQASGVYTATLTAGTVSGVASLSVSVGGNALGVTPATVTLNGDSGNLSTTNSTLVAAPVNIEANSSDTSVVTLTLRDNNNNPVTGQTVNFAGTLGTLGTVSEGSSGVYTTTLTAGTVAGVASLSVNVGGNALGVTPATVTLNGNSGNLSATNSTLVAAPVNIEANSSDTSVVTLTLRDNNNNPVTGQTVAFTSTLGTLGNVTEQASGVYTATLTAGTVSGVASLSVSVNSNALGVTPATVTLNGDSGNLSTTNSTLVAAPVNIEANSSDTSVVTLTLRDNNNNPVTGQTVAFTSTLGTLGNVTEQASGLYTATLTAGTVSGVASLSVNVGGNALGVTPATVTLNGDSGNLSATNSTLVAAPVNIEANSSDTSVVTLTLRDNNNNPVTGQTVAFTSTLGTLGNVTEQASGLYTATLTAGTVSGVASLSVNVGGTALGVTPATVTLNGDSGNLSTTNSTLVAAPVNIEANSSDTSVVTLTLRDNNNNPVTGQTVAFTSTLGTLGNVTEQASGLYTATLTAGTVSGVASLSVSVNSTALGVTPATVTLNGDSGNLSTTNSTLVAAPVNIEANSSDTSVVTLTLRDNNNNPVTGQTVAFTSTLGTLGNVTEQASGVYTATLTAGTVAGVASLSVNVGGNALGVTPATVTLNGDSGNLSTTNSTLVAAPVNIEANSSDTSVVTLTLRDNNNNPVTGQTVAFTSTLGTLGNVTEQASGVYTATLTAGTVSGVASLSVSVGSSALGVTPATVTLNGDSGNLSTTNSTLVAAPVNIEANNSDTSVVTLTLRDNNNNPVTGQTVAFTSTLGTLGNVTEQASGVYTATLTAGTVSGVASLSVSVNSNALGVTPATVTLNGDSGNLSTTNSTLVAAPVNIEANSSDTSVVTLTLRDNNNNPVTGQTVVFTSTLGTLGNVTEQASGLYTATLTAGTVSGVASLSVSVGGNALGVTGNITLAPGALDAARSILAVNKPSINADDRIGSTITFTAQDAQGNAITGLDIAFMTDLENSQIMTLVDHNDGTYTANINGTQTGIANIAVQSSGATIAGLAATMVTITPGAWNTTQATPVMTVALPITTCQSSSGVYKRYYIGIVTHELYDNYGNEISGILTYNLGAGRYTTVTSQNSSVSGSNGLTRRSNSPVSHFILTSDAYTSQAACYAERIANVNVTITVTAITDDFKTSAVNKVFILGTGSN",glycan array binding signal (z-score),[1],0.001
same,glycan array binding signal (z-score),[2],1.36
same,glycan array binding signal (z-score),Fuc(a1-2)Gal(b1-4)GlcNAc,-0.154
same,glycan array binding signal (z-score),[3],0.037
same,glycan array binding signal (z-score),[4],-0.232
same,glycan array binding signal (z-score),[5],-0.164
same,glycan array binding signal (z-score),[6],0.218
same,glycan array binding signal (z-score),[7],-0.359
same,glycan array binding signal (z-score),[8],0.113
same,glycan array binding signal (z-score),[9],-0.306
same,glycan array binding signal (z-score),[10],0.063
same,glycan array binding signal (z-score),[11],-0.147
same,glycan array binding signal (z-score),[12],-0.259
same,glycan array binding signal (z-score),[13],0.213
same,glycan array binding signal (z-score),[14],0.015
same,glycan array binding signal (z-score),[15],-0.102
same,glycan array binding signal (z-score),[16],-0.358
same,glycan array binding signal (z-score),[17],-0.192
same,glycan array binding signal (z-score),[18],-0.16
same,glycan array binding signal (z-score),[19],-0.119
same,glycan array binding signal (z-score),Gal(b1-4)Glc6S,-0.213
same,glycan array binding signal (z-score),[20],-0.355
same,glycan array binding signal (z-score),[21],10.1
same,glycan array binding signal (z-score),[22],2.01
same,glycan array binding signal (z-score),[23],1.88
same,glycan array binding signal (z-score),[24],1.59
same,glycan array binding signal (z-score),[25],1.62
same,glycan array binding signal (z-score),[26],1.71
same,glycan array binding signal (z-score),[27],1.51
same,glycan array binding signal (z-score),Gal6S(b1-4)GlcNAc6S,-0.131
